# Results: PubChem BioAssay (Tox21)
# Values joined by “and” are separate entries in the source; they are usually repeats but may differ in a detail not shown here. Identical values can stand only once. Inconclusive results are not listed. Entries that show only a call come without a potency. Some structures have more than one record in an assay (separate samples or runs), and their calls can disagree. Active and inactive are the calls of the source. Unless noted, calls follow the shape of the dose curve; as a rule, active = well fitted curve in the direction sought with a large enough effect in the repeat runs; inconclusive = weak or mixed curves; inactive = no such curve, though single readings can be large; an effect the other way counts as inactive or inconclusive.
# How the values were obtained:
# [1] = qHTS assay to identify small molecule agonists of the vitamin D receptor (VDR) signaling pathway - cell viability counter screen (AID 743224); also: nearly all actives have a fitted effect of over 50% in size; also: potency is read from the fitted curve at half-maximal effect
# Method in brief: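 Viability is measured in the same wells as the VDR-bla reporter assay: after 16 h compound treatment and 2 h substrate loading, CellTiter-Glo is added and luminescence read 30 min later.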
# [2] = qHTS assay to identify small molecule antagonists of the vitamin D receptor (VDR) signaling pathway - cell viability counter screen (AID 743225); also: nearly all actives have a fitted effect of over 50% in size
# Method in brief: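 Cytotoxicity counter screen read by CellTiter-Glo luminescence (30 min, room temperature) in the same wells as the VDR-bla antagonist readout. HEK 293T VDR-UAS-bla cells had 16 h at 37C with compound and 3 nM (final) 1-alpha,25-dihydroxyvitamin D3, then 2 h with FRET substrate.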
# [3] = qHTS assay to identify small molecule agonists of the NFkB signaling pathway (AID 1159509; active = well fitted curve in the direction sought with a large enough effect in the signal ratio in the repeat runs, not every such curve was filed as active; the % refers to the signal ratio; also: series mostly up to about 61 µM)
# Method in brief: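 After overnight attachment, reporter cells received test compounds, DMSO or positive controls and were incubated 5 hr at 37 C. FRET substrate was then added for 1.5 hr at room temperature before dual-emission fluorescence reading.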
# [4] = qHTS assay to identify small molecule agonists of the NFkB signaling pathway - cell viability counter screen (AID 1159515; calls by dose curve; also: series mostly up to about 61 µM; nearly all actives have a fitted effect of over 55% in size)
# Method in brief: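 Multiplexed viability readout: after the 5 hr compound exposure and 1.5 hr FRET substrate step, CellTiter-Glo reagent went into the same NFkB-bla ME-180 wells; ATP luminescence was measured after 30 min at room temperature.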
# [5] = qHTS assay to identify small molecule agonists of the endoplasmic reticulum stress response signaling pathway (AID 1159516; active = well fitted activation curve with a large enough effect in the signal ratio in the repeat runs, not every such curve was filed as active; the % refers to the signal ratio)
# Method in brief: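 Tox21 10K library screened in quantitative HTS format on ESRE-bla HeLa cells, a beta-lactamase reporter under ER stress response element control; 5 hr treatment, FRET read.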
# [6] = qHTS assay to identify small molecule agonists of the endoplasmic reticulum stress response signaling pathway - cell viability counter screen (AID 1159517; calls by dose curve; also: series mostly up to about 61 µM; nearly all actives have a fitted effect of over 50% in size)
# Method in brief: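 Luminescence readout: CellTiter-Glo, 30 min RT, same wells as the ESRE-bla reporter read. HeLa ESRE-bla, 1,500 cells/well, o/n 37 C; cpd 5 hr 37 C/5% CO2.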
# [7] = qHTS assay to identify small molecule antagonists of the retinoid-related orphan receptor gamma (ROR-gamma) signaling pathway - cell viability counter screen (AID 1159520); also: nearly all actives have a fitted effect of over 50% in size
# Method in brief: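 Tet-on ROR gamma CHO cells (1,000/well) were plated 4 hr, given compounds in DMSO for 2 hr at 37 C, then induced with 1 uM final doxycycline for 16 hr. Viability was read as ATP by CellTiter-Glo luminescence after 30 min.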
# [8] = target: Nuclear receptor ROR-gamma (Homo sapiens) (UniProt P51449); experiment: qHTS assay to identify small molecule antagonists of the retinoid-related orphan receptor gamma (ROR-gamma) signaling pathway (AID 1159521; also: nearly all actives have a fitted effect of over 50% in size; also: potency is read from the fitted curve at half-maximal effect)
# Method in brief: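 Antagonist read-out: drop in luminescence (ONE-Glo) from an RORE-LUC reporter in CHO cells with doxycycline-inducible ROR-gamma; 2 hr compound pretreatment, 1 uM doxycycline, 16 hr incubation at 37 C.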
# [9] = qHTS assay to identify small molecule agonists of the AP-1 signaling pathway - cell viability counter screen (AID 1159525; calls by dose curve; also: nearly all actives have a fitted effect of over 55% in size)
# Method in brief: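 ME-180 AP-1-bla, 2500 cells/well, Opti-MEM + 0.5% dialyzed FBS; overnight 37 °C; cpd 15-pt titration, 5 h 37 °C; CellTiter-Glo 30 min RT; luminescence read; normalised to TOAB and DMSO controls.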
# [10] = qHTS assay to identify small molecule agonists of the AP-1 signaling pathway (AID 1159526; calls by dose curve)
SMILES,Potency [1],Potency [2],outcome [3],Potency [4],Potency [5],Potency [6],Potency [7],Potency [8],Potency [9],outcome [10]
O=c1oc(=O)c2cc3c(=O)oc(=O)c3cc12,inactive,inactive,inactive,inactive,inactive,inactive,inactive,inactive,inactive,inactive
CC(C)CC(C)(O)C#CC(C)(O)CC(C)C (stereo unspecified),inactive,inactive,inactive,inactive,inactive,inactive,inactive,inactive,inactive,inactive
O=C(c1ccccc1)c1ccccc1O,inactive,inactive,inactive,inactive,inactive,inactive,inactive,inactive,inactive,inactive
CC(C)=CCCC(C)CCO (stereo unspecified),inactive,inactive,inactive,inactive,inactive,inactive,inactive,inactive,inactive,inactive
Cc1c(OCC(F)(F)F)ccnc1CS(=O)c1nc2ccccc2[nH]1 (stereo unspecified),inactive,inactive,inactive,inactive,inactive,inactive,inactive,inactive,inactive,inactive
c1cc(-c2ccncc2)ccn1,inactive,inactive,inactive,inactive,inactive,inactive,inactive,inactive,inactive,inactive
CCC(C)CO (stereo unspecified),inactive,inactive,inactive,inactive,inactive,inactive,inactive,inactive,inactive,inactive
CN(C)c1nc(N(C)C)nc(N(C)C)n1,inactive,inactive,inactive,inactive,inactive,inactive,inactive,inactive,inactive,inactive
OC(CCl)CCl,inactive,inactive,inactive,inactive,inactive,inactive,inactive,inactive,inactive,inactive
CC1=CC2C3CC(C=C3C)C2C1 (stereo unspecified),inactive,inactive,inactive,inactive,inactive,inactive,inactive,inactive,inactive,inactive
C=C(C)C(=O)OCCOC(=O)C(=C)C,inactive,inactive,inactive,inactive,inactive,inactive,inactive,inactive,inactive,inactive
COc1ccc(OC)c(C(O)CNC(=O)CN)c1 (stereo unspecified),inactive,inactive,inactive,inactive,inactive,inactive,inactive,inactive,inactive,inactive
C[C@]12CCC(=O)C=C1CC[C@@H]1[C@@H]2C(=O)C[C@@]2(C)[C@H]1CC[C@]2(O)C(=O)CO,24.5 µM (active) and inactive,inactive,inactive,inactive,inactive,inactive,inactive,inactive,inactive,inactive
CCCC(=O)O,inactive,inactive,inactive,inactive,inactive,inactive,inactive,inactive,inactive,inactive
c1cc(N(CC2CO2)CC2CO2)ccc1OCC1CO1 (stereo unspecified),inactive,inactive,inactive,inactive,inactive,inactive,inactive,54.5 µM (active) and 61.1 µM (active),inactive,inactive
O=C(OCc1ccccc1)c1ccccc1O,inactive,inactive,inactive,inactive,inactive,inactive,inactive,inactive,inactive,inactive
Cc1ccc(C)c(O)c1C,inactive,inactive,inactive,inactive,inactive,inactive,inactive,inactive,inactive,inactive
Cc1cc2nc3c(=O)[nH]c(=O)nc-3n(C[C@H](O)[C@H](O)[C@H](O)CO)c2cc1C,inactive,inactive,inactive,inactive,inactive,inactive,inactive,inactive,inactive,inactive
CC(C)OC(=O)C(C)(C)Oc1ccc(C(=O)c2ccc(Cl)cc2)cc1,13.8 µM (active) and inactive,inactive,inactive,inactive,inactive,inactive,inactive,68.6 µM (active),inactive,inactive
O=C(O)c1ccccc1Nc1cccc(C(F)(F)F)c1,inactive,inactive,inactive,inactive,inactive,inactive,inactive,inactive,inactive,inactive
O=C(/C=C/C=C/c1ccc2c(c1)OCO2)N1CCCCC1,inactive,inactive,inactive,inactive,inactive,inactive,inactive,inactive,inactive,inactive
CCCCNS(=O)(=O)c1ccccc1,inactive,inactive,inactive,inactive,inactive,inactive,inactive,inactive,inactive,inactive

SMILES,Potency [1],Potency [2],outcome [3],Potency [4],Potency [5],Potency [6],Potency [7],Potency [8],Potency [9],outcome [10]
CCCc1c(OCCCCc2nn[nH]n2)ccc(C(C)=O)c1O,inactive,inactive,inactive,inactive,inactive,inactive,inactive,inactive,inactive,inactive
COc1c(Cl)c(Cl)c(Cl)c(Cl)c1Cl,inactive,inactive,inactive,inactive,inactive,inactive,inactive,inactive,inactive,inactive
CC(=O)C1(C)CC2=C(CCCC2(C)C)CC1C (stereo unspecified),inactive,inactive,inactive,inactive,inactive,inactive,inactive,inactive,inactive,inactive
CC(C(=O)O)c1cccc(C(=O)c2ccccc2)c1 (stereo unspecified),inactive,inactive,inactive,inactive,inactive,inactive,inactive,inactive,inactive,inactive
c1ccncc1,inactive,inactive,inactive,inactive,inactive,inactive,inactive,inactive,inactive,inactive
CCC(C)c1ccccc1O (stereo unspecified),inactive,inactive,inactive,inactive,inactive,inactive,inactive,inactive,inactive,inactive
CCC(C)OC(=O)c1ccc(O)cc1 (stereo unspecified),inactive,,inactive,inactive,inactive,inactive,inactive,inactive,inactive,inactive
O=C(c1ccccc1)c1ccc(O)cc1O,inactive,inactive,inactive,inactive,inactive,inactive,inactive,55.5 µM (active) and inactive,inactive,inactive
COC(=O)Nc1nc2ccc(S(=O)c3ccccc3)cc2[nH]1 (stereo unspecified),inactive,inactive,inactive,inactive,inactive,inactive,inactive,inactive,inactive,inactive
CCCCC(CC)COC(=O)c1ccc(N(C)C)cc1 (stereo unspecified),inactive,inactive,inactive,inactive,inactive,inactive,inactive,inactive,inactive,inactive
O=C(/C=C/c1ccccc1)OCc1ccccc1,inactive,inactive,inactive,inactive,inactive,inactive,inactive,inactive,inactive,inactive
Cc1[nH]c(=O)c(C#N)cc1-c1ccncc1,inactive,inactive,inactive,inactive,inactive,inactive,inactive,inactive,inactive,inactive
C[Si](C)(C)O[Si](C)(C)C,inactive,inactive,inactive,inactive,inactive,inactive,inactive,inactive,inactive,inactive
C/C=C/C(=O)O,inactive,inactive,inactive,inactive,inactive,inactive,inactive,inactive,inactive,inactive
Cc1ncc[nH]1,inactive,inactive,inactive,inactive,inactive,inactive,inactive,inactive,inactive,inactive
Cc1cccc(C(=O)O)c1,inactive,inactive,inactive,inactive,inactive,inactive,inactive,inactive,inactive,inactive
CC(CCC(=O)O)(c1ccc(O)cc1)c1ccc(O)cc1,inactive,inactive,inactive,inactive,inactive,inactive,inactive,inactive,inactive,inactive
CC(C)OB(OC(C)C)OC(C)C,inactive,inactive,inactive,inactive,inactive,inactive,inactive,inactive,,inactive
O=Cc1ccccc1O,inactive,inactive,inactive,inactive,inactive,inactive,inactive,inactive,,inactive
Nc1ccc(S(=O)(=O)Nc2cnc3ccccc3n2)cc1,inactive,inactive,inactive,inactive,inactive,inactive,inactive,inactive,inactive,inactive
C=CC(C)(CCC=C(C)C)OC(C)=O (stereo unspecified),inactive,inactive,inactive,inactive,inactive,inactive,inactive,inactive,,inactive
CCCCC(CC)COCC1CO1 (stereo unspecified),inactive,inactive,inactive,inactive,inactive,inactive,inactive,inactive,inactive,inactive
